Compound activity as filed in PubChem.
A selection: hits, their analogues and other compounds. The true share with any hit is near 9%.
LMNA splice mod: modulators of lamin A splicing; 200,000 compounds, 0.01% hits; HeLa LMNA splicing GFP/RFP minigene ratio, 48 h; Potency, µM (highest dose often 46.1 µM), for inactives: at the highest dose ratio change, negative = inhibition, actives largely listed as inhibitors; AID 1487; active = well fitted inhibition curve with a large enough effect in the signal ratio, with a control signal flat, not every such curve was filed as active; inconclusive = small, poorly fitted or top-dose-only effect, or effect the other way, or a change in a side signal; the % refers to the signal ratio; note: % is set by controls: 0 for no effect and ±100 for the full control effect
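S3 HeLa cells stably expressing lamin A-EGFP splicing minigene plus DsRed2, 600 cells/well, 48 h compound exposure at 37C. Laser-scanning cytometry; analysed as GFP (500-530 nm)/RFP (575-640 nm) total intensity ratio; 0.5% DMSO vehicle.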
HTT aggregate: mutant huntingtin aggregation inhibition; PC12 HttQ103-GFP aggregates, Acumen cytometry, 40 h; Potency, µM (highest dose often 46.1 µM), for inactives: at the top dose activity change, negative = inhibition, most hits filed as inhibitors; 220,000 compounds, 1.1% hits; AID 1688; note: % is set by controls: 0 for no effect and ±100 for the full control effect; nearly all actives have a fitted effect of over 60% in size
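Using laser scanning cytometry, GFP-positive aggregates were counted after lysis of PC12 cells induced with 100 nM tebufenozide to express HTT exon 1 Q103–GFP. Compounds were tested in titration.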
HTT cytoprotect: Huntington cell model cytoprotection by ATP luminescence; PC12 HTT-Q103 induced, cytoprotection, ATP luminescence, 40 h; Potency, µM (doses to about 56.4 µM), without a hit: cytoprotection (ATP increase), hits mostly activators; 230,000 compounds, 0.14% hits; note: % of control where 0% means no effect; nearly all actives have a fitted effect of over 45% in size
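Cells were plated at 1500 per well in phenol red-free DMEM with 5% equine and 5% calf serum. Tebufenozide (100 nM final) and compounds were added, then ATPlite reagent, and luminescence was read.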
Luc counter: blocks Kinase-Glo luciferase, a counter-screen artifact. Kinase-Glo luciferase, ATP luminescence, 8 min. Potency, µM (doses to about 38.3 µM), inactives show at the highest dose activity change, negative = inhibition, most hits filed as inhibitors. 200,000 compounds, 0.28% hits; note: % is set by controls: 0 for no effect and ±100 for the full control effect; nearly all actives have a fitted effect of over 60% in size
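Recombinant Kinase-Glo luciferase, 10 uM ATP (linear range), luciferin; imidazole pH 7.2 / KCl / MgCl2 / Tween / BSA buffer; 8 min RT; luminescence.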
ALDH1A1 block: inhibitors of human aldehyde dehydrogenase 1A1; P00352; Purified ALDH1A1, NADH fluorescence, propionaldehyde substrate; Potency, µM (highest dose often 75.3 µM), for inactives: top-dose activity, negative = inhibition, actives largely listed as inhibitors; 220,000 compounds, 7.3% hits; AID 1030; active = well fitted inhibition curve with a large enough effect, not every such curve was filed as active; inconclusive = small, poorly fitted or top-dose-only effect, or another doubt; inactive = no such curve, though single readings can be large or run the other way;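 note: plate controls were no enzyme wells and a reference inhibitor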
HPGD block: HPGD (human) dehydrogenase inhibition; P15428; purified HPGD, NADH fluorescence kinetic, PGE2 substrate; Potency, µM, inactives show at the highest dose activity change, negative = inhibition, usual class: inhibitors; 150,000 compounds, 4.3% hits; active = well fitted inhibition curve with a large enough effect, not every such curve was filed as active; inconclusive = small, poorly fitted or top-dose-only effect, or another doubt; inactive = no such curve, though single readings can be large or run the other way; note: % is set by controls: 0 for no effect and ±100 for the full control effect
Target sequence (P15428 whole entry, looked up): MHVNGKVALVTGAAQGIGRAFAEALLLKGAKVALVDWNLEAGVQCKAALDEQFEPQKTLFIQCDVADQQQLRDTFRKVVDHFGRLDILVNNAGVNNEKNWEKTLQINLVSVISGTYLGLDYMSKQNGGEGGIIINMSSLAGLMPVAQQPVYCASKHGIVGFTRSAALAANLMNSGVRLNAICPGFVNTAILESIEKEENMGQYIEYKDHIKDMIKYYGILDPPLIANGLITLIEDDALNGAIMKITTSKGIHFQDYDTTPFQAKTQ
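NADH formation kinetics: reaction with 30 uM PGE2 and 1 mM NAD+ (final), 20 nM enzyme, Tris-HCl pH 8 with Tween 20, after 15 min compound preincubation at room temperature. Fluorescence change, last versus first of five reads.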
Numbers without * were called inactive; ? = inconclusive; nt = not tested or not shown; [ ] = remark or other dose. Unless noted, calls come from the whole dose curve; as a rule, active = well fitted curve in the direction sought with a large enough effect; inconclusive = small, poorly fitted or top-dose-only effect, or another doubt; inactive = no such curve, though single readings can be large; an effect the other way counts as inactive or inconclusive. Potency is the fitted concentration of half-maximal effect.

SMILES	LMNA splice mod	HTT aggregate	HTT cytoprotect	Luc counter	ALDH1A1 block	HPGD block
COc1ccc(S(=O)(=O)N(C(C)=O)c2ccc3oc(=O)sc3c2)cc1	?	?	4%[10 µM]	-1%	?	20µM*
COCCn1c(C)cc(/C=C2/NC(=O)N(c3cccc(Cl)c3)C2=O)c1C	0%[46 µM]	12%	nt	1%	?	nt
CCCCC(=O)Nc1ccccc1CC	nt	5%[9.22 µM]	-9%[10 µM]	nt	nt	nt
COc1cccc2c1OCC(C(=O)O)C2 (stereo not given)	20%[46 µM]	9%[9.22 µM]	9%[10 µM]	-5%	-7%	nt
CCOC(=O)C1=C(C)NC(=S)NC1c1ccc(OC(=O)c2ccco2)cc1 (stereo not given)	-4%	1%	8%[10 µM]	3%	2.2µM*	-10%
CCN(CC)c1ccc(N=Cc2ccc(N(CC)CC)cc2O)cc1	?	-5%	-23%	15%	1.8µM*	-7%
Cc1ccc(-c2nnn3c2nc(NCCc2ccc(S(N)(=O)=O)cc2)c2ccccc23)cc1	?	4%	nt	0%	-4%	?
O=C(Nc1nccs1)c1ccc(-c2ccccc2Cl)o1	-21%	-15%	-12%[10 µM]	-14%	25µM*	?
Cn1c(SCC(=O)N/N=C/C=C/c2ccccc2[N+](=O)[O-])nc2ccccc21	-24%	1%	8%[10 µM]	2%	?	-5%
CC1CCN(C(=O)c2ccc(NS(C)(=O)=O)cc2)CC1	-1%	-6%	-2%	1%	?	10µM*
Cc1ccc(-c2n[nH]c(=O)c3ccccc23)cc1S(=O)(=O)NC(C)(C)C	nt	2%	-46%	-2%	?	nt
CC(=O)c1cccc(N/C=C\C(=O)c2ccc(C)cc2)c1	-1%	22%	2%[10 µM]	-5%	?	-23%
O=C(CNc1cc(S(=O)(=O)N2CCOCC2)ccc1N1CCCC1)N1CCc2ccccc21	nt	1%	-25%	-3%	25µM*	nt
CCCCC(=O)Nc1sc(C(=O)N(CC)CC)c(C)c1C(=O)OC	-15%	5%	1%[10 µM]	2%	8.9µM*	2.5µM*
O=C(COc1ccc2ccccc2c1)N1CCN(C(=O)c2cccnc2)CC1	3%	-7%	-21%	0%	11%	-7%
Cc1cc(C)c(C#N)c(SCc2nnc(-c3ccccc3[N+](=O)[O-])o2)n1	nt	nt	nt	-5%	?	nt
Cc1ccc(C(=O)c2cnc3ccccc3c2-c2ccccc2)cc1	-5%	?	-30%	-2%	13µM*	-15%
Cc1cc(/C=N/n2cnnc2)c(C)n1-c1ccc(OCc2ccccc2F)cc1	?	10µM*	-66%	-4%	?	?
COc1ccc(Cl)cc1CN1CCOCC1	nt	-7%[9.22 µM]	-11%[10 µM]	nt	nt	nt
O=S(=O)(Nc1ccc(Cl)cn1)c1cccc(S(=O)(=O)c2ccccc2)c1	nt	-3%[9.22 µM]	1%[10 µM]	-1%	20µM*	nt
COc1ccc(C(=O)Nc2ccc3nc(SCc4ccc(C)cc4)sc3c2)cc1	20%[46 µM]	nt	nt	nt	nt	nt
Cc1ccc(CNC(=O)c2ccc3c(=O)n(CC4CCCO4)c(=S)[nH]c3c2)cc1 (stereo not given)	5%	17%	-38%	2%	?	-9%
Cc1ccc(NC(=O)COC(=O)CCC(=O)c2ccc(C(C)(C)C)cc2)c([N+](=O)[O-])c1	10%	-15%	-6%[0.074 µM]	0%	0.5µM*	-21%
O=[N+]([O-])c1ccc(N/N=C/c2cn(-c3ccccc3)nc2-c2ccccc2)cc1	?	3%	-48%	?	?	?
Cc1ccc(-n2c(C)cc(C(=O)COC(=O)c3c(C)noc3C)c2C)cc1	?	10µM*	-49%	-12%	6%	-11%
SMILES	LMNA splice mod	HTT aggregate	HTT cytoprotect	Luc counter	ALDH1A1 block	HPGD block
O=C(/C=C/c1ccco1)OCc1nnc(-c2ccc(Cl)cc2)o1	?	25%	-23%	0%	25µM*	nt
COc1ccc(C(C)=O)cc1CSc1nc2cc(Cl)ccc2o1	?	-21%	-7%	-2%	25µM*	-26%
Cc1ccc2c(c1)nnn2C1CCN(S(=O)(=O)c2ccc(C(=O)N3C(C)CCCC3C)cc2)CC1 (stereo not given)	11%	13µM*	-65%	2%	-3%	-9%
CCOC(=O)c1c(NC(=O)COC(=O)CNC(=O)c2ccco2)sc(C)c1C	?	21%	-9%[1.9 µM]	1%	-16%	-11%
COc1cc(NC(=O)CSc2nc3[nH]ncc3c(=O)n2-c2ccccc2C)cc(OC)c1OC	?	?	nt	1%	?	-8%
CCOC(=O)c1nnn(-c2nonc2N)c1CN(CC)CC	7%	-7%	-2%	-1%	-5%	-2%
COc1ccccc1N(CC(=O)Nc1cccnc1)S(C)(=O)=O	10%	-3%	-2%[10 µM]	-2%	10%	-6%
C/C(N)=C(/C#N)C(=O)CSc1nnc(SCc2ccc(Cl)cc2)s1	?	11µM*	-4%[10 µM]	0%	-11%	-15%
O=C(NCCSCc1ccco1)Nc1cccc(Cl)c1	?	-5%	-10%[10 µM]	4%	?	-7%
CCc1c(O)cc2n(c1=O)-c1ccc(Cl)cc1C2(C)C	?	-17%	3%[10 µM]	0%	28µM*	-8%
CN(C)C(=O)n1nnnc1Cc1ccc(-c2ccccc2)cc1	nt	nt	-310%	3%[39.9 µM]	1µM*	-11%
CCOc1ccc2nc(SC3CC(=O)N(c4ccc(C)cc4)C3=O)sc2c1 (stereo not given)	1%	?	-95%[10 µM]	-6%	2.2µM*	-6%
CCc1cccc(CC)c1NC(=S)NCCc1c(C)[nH]c2ccc(C)cc12	?	6.3µM*	nt	-1%	14%	-11%
c1cc2c(cc1-c1csc(NNC3=NCCCCC3)n1)OCCO2	8%[46 µM]	-25%	?	-1%	20µM*	nt
COc1ccc(S(=O)(=O)NCC2CCC(C(=O)NCc3ccco3)CC2)cc1 (stereo not given)	?	10%	22%	nt	13%	nt
O=C(CCSc1nc(-c2ccco2)cc(C(F)(F)F)n1)N1CCCc2ccccc21	-4%	?	-4%	3%	18µM*	?
CC(=O)NC(C)C(=O)OCC(=O)Nc1ccc(Br)cc1 (stereo not given)	0%	-3%[9.22 µM]	21%	5%	?	-11%
O=C1C2C3C=CC(C3)C2C(=O)N1Nc1ccccc1 (stereo not given)	nt	4%[9.22 µM]	24%[10 µM]	nt	nt	nt
O=C(c1ccncc1)N1CCC2(CC1)CCN(c1cccc(-c3ccccc3)c1)CC2	nt	nt	24%	-2%	-3%	-14%
